# In all, about 69,000 compounds went through this assay and about 8,600 (12%) showed an effect of 50% or more. The full list was thinned out, with strong results kept by preference.
# Tested on: Plasmodium berghei
# Test: Screen against P. berghei liver stage (PbLuc), transformed with Luciferase, at 10uM
# Assay type: functional, HepG2
# Conditions: tested at 10 uM
row,Structure (SMILES),INHIBITION
1,COC1(CNC(=O)NCCc2ccccc2)CCSC1 (stereo not given),8.31%
2,CCOC(=O)c1sc2ccsc2c1CNC(=O)C(C)OC (stereo not given),17.8%
3,c1ccc(OCc2nc(CNCCn3cccn3)cs2)cc1,1.95%
4,COc1ccc(C)cc1NC(=O)c1c(C)cn(C)c1CC(=O)O,-0.473%
5,CCCS(=O)(=O)NCc1cccnc1OCc1ccccc1,50.4%
6,CCn1ccnc1CN1CCN(CCC(=O)NC2CCCCC2)CC1,-1.65%
7,N#Cc1ccc(C(=O)N2CCC(c3ncc[nH]3)CC2)cn1,51.2%
8,CCN(CC)c1ncc(Cl)c(C(=O)NC2CC2)n1,57.3%
9,O=C1Nc2ccccc2CNC12CCN(CC1CCCC1)CC2,30%
10,Cn1ccnc1-c1cccc(NC(=O)NCCCO)c1,10%
11,O=C(N1CCOCC1)[C@@]12CCO[C@@H]1CCN(C1CCCC1)C2,8.67%
12,O=C(CCn1cncn1)NCC1CCS(=O)(=O)C1 (stereo not given),84.2%
13,Cc1nn(C)cc1CN(C)c1nccc(-c2cn(C)nc2C)n1,28%
14,CN(C)C(=O)C1CCCN1CCCNC(=O)c1ccccc1Cl (stereo not given),42.5%
15,COCCC1(C(=O)O)CCCN(Cc2cc3c(cc2Cl)OCO3)C1 (stereo not given),58.5%
16,CC(C)(O)CCc1ccc(C(=O)N2CCN(CC(F)(F)F)CC2)cc1,52.6%
17,CC(C)Nc1nc(O)cc(C(C)n2ncc3ccccc3c2=O)n1 (stereo not given),29.9%
18,Cc1nccc(C(=O)N2CCCC2c2c(C)nn(C)c2C)n1 (stereo not given),7.08%
19,CC(C)(C)c1oc(C(N)=O)cc1CN1CCCCC1CN1CCOCC1 (stereo not given),48.5%
20,CC(C)CC(C)(CNC(=O)c1cnccn1)NC(=O)c1cnccn1 (stereo not given),25.4%
21,CCOCc1nc2c(c(NC(COC)c3ccccn3)n1)CCNCC2 (stereo not given),8.31%
22,Cc1noc(C)c1CCC(=O)N1CCCN(C)CC1,1.7%
23,Cn1ccnc1CN1CCN(CCOc2ccccc2C#N)CC1,44.8%
24,O=C(Nc1ccc(Cn2cccn2)cc1)N1CCC2(CC1)OCCO2,41%
25,COCCn1cncc1CN1CCC(C(C)=O)(c2ccccc2)CC1,50.7%
26,Cc1cc(C2CCCN(Cc3cccnc3)C2)n[nH]1 (stereo not given),59.1%
27,COCCN1CCN(CCCS(C)(=O)=O)CC1C (stereo not given),25.7%
28,CCCS(=O)(=O)N1CC(=O)N(CCCc2ccccc2)CC(O)C1 (stereo not given),48.7%

row,Structure (SMILES),INHIBITION
1,Cc1ccccc1CN(C)C(=O)Cn1nc(-c2ccc(F)cc2)oc1=O,56.5%
2,O=C(CCn1cncn1)NCC(c1ccco1)N1CCCC1 (stereo not given),-49.5%
3,Cn1ncc2c1C(COCC1CC1)N(C(=O)c1ccncn1)CC2 (stereo not given),47.4%
4,CN(C)S(=O)(=O)N1C[C@@H](OCc2cccnc2)[C@H]2OCCC[C@H]21,11.6%
5,CC(NCCCC#N)c1ccc(S(C)(=O)=O)c(F)c1 (stereo not given),19.1%
6,O=C(NC1CCCCC1)N1CCC(n2cc3[nH]cccc-3c2=O)CC1,36.5%
7,CC(C)C(C)(CNC(=O)OC(C)(C)C)NC(=O)c1cnccn1 (stereo not given),0.705%
8,Cc1nn(C)c(Cl)c1C1CCCN1c1ncnc2sccc12 (stereo not given),42.6%
9,NC(=O)CN1CC(c2nc(C3CC3)no2)C1,19.8%
10,COC(=O)c1sccc1S(=O)(=O)N1CCc2c(ncnc2N(C)C)C1,58.1%
11,Cc1noc(C)c1C(=O)N1C[C@@H]2CC[C@H]1CN(c1cnccn1)C2,-39.2%
12,Cc1cnn(CCNCc2ccc(OCc3cscn3)cc2)c1,85.1%
13,Cc1cc(C)n(Cc2cccc(C(=O)N3CCOCC3(C)C)c2)n1,-4.23%
14,Cn1cccc1C(=O)NCc1ccnc(C2CCCOC2)n1 (stereo not given),39.8%
15,COc1ccc(CN(Cc2nc(C)no2)C2CCCCC2)cc1OC,14.4%
16,Cc1ccc(Oc2ncccc2CNC(=O)C2COC(=O)N2)c(F)c1F (stereo not given),12.9%
17,CCOC1Sc2nnc(C)n2N=C1c1ccc(Br)cc1 (stereo not given),18.2%
18,O=C(c1cnn2c1OCCC2)N1CCC2(CC1)OCCO2,-14.2%
19,NC(=O)NC(CC(=O)NCCc1ccc(F)cc1)c1ccccc1 (stereo not given),53.8%
20,Cc1ccc(-c2csc(N)c2C#N)c(C)c1,40.9%
21,NC(=O)C1CN(c2ccc3c(Cl)ccnc3c2F)CCO1 (stereo not given),-22.4%
22,CC(O)CN1CCN(C(=O)c2cn(-c3ccccc3Cl)nn2)CC1 (stereo not given),-9.67%
23,COCCC1(C(=O)O)CCCN(CCOCc2ccccc2)C1 (stereo not given),27.9%
24,CCN1CC2(CCC1=O)CCN(CCOc1ccc(F)cc1)CC2,10.1%
25,O=C1CC2(CCSC2)C(=O)N1Cc1coc(-c2ccc(F)cc2)n1 (stereo not given),-19.7%
26,COc1cc(CNCc2ccc(C(C)O)cc2)cc2c1OCO2 (stereo not given),49.3%
27,COc1cc(NC2CCCN(c3ncccc3C#N)C2)cc(OC)c1 (stereo not given),42.1%
